According to the supplement of paper PMC11006884:
Of roughly 6,500 targets only a part is listed; those with a hit were picked by preference. About 2% of all pairs of compound and target were hits. Values without a mark were called inactive.

Compound: COC(=O)C#Cc1ccccc1 [methyl 3-phenylpropiolate]
Test: log2 ratio of iodoacetamide-alkyne labeling of the cysteine site, DMSO over compound (competition); higher = stronger covalent engagement of the cysteine by the compound, active = 1 or more
Conditions: 500 µM; treatment time 1 h; system: HEK293T cell lysate
In short: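 HEK293T lysate (2 mg/mL) was treated with DMSO or electrophile (500 µM, 1 h, ambient temperature), then iodoacetamide alkyne (1 h), clicked to sCIP-TMT reagents, pooled, trypsin-digested overnight at 37 °C, streptavidin-enriched and acid-eluted. Peptides were run on Orbitrap Eclipse LC-MS/MS with FAIMS and quantified in FragPipe. The log2 competition ratio per cysteine is mean control-channel over mean compound-channel reporter intensity. Duplicate channels and three replicates were used, and cysteines quantified in only one replicate were excluded.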

UniProt P22102, sequence (P22102 whole entry, looked up): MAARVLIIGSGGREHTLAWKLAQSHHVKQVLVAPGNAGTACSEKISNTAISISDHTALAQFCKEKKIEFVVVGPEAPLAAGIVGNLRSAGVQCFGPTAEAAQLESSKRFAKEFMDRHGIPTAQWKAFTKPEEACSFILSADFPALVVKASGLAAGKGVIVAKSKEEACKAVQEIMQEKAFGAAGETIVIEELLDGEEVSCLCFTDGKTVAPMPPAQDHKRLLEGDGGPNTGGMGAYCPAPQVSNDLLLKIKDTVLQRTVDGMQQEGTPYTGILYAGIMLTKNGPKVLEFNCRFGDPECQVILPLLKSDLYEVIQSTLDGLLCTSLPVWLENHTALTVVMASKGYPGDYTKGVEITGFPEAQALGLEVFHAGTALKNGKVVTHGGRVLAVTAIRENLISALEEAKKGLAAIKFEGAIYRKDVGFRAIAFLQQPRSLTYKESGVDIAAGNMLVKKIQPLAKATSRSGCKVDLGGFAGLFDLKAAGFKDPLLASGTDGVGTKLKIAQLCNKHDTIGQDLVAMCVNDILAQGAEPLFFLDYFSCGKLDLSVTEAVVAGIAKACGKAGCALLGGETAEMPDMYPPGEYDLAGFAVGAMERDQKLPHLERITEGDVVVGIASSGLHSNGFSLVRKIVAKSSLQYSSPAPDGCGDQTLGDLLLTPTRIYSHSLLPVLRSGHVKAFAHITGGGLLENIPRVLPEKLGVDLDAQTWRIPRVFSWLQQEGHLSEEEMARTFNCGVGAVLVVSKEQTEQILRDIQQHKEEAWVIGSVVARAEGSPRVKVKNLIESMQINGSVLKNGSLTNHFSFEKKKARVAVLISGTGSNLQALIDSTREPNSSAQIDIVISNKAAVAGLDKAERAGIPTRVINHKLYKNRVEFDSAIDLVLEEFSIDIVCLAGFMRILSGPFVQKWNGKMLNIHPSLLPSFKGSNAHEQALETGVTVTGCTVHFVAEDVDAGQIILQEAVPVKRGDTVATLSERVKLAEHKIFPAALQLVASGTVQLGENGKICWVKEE
UniProt P42574, sequence (P42574 whole entry, looked up): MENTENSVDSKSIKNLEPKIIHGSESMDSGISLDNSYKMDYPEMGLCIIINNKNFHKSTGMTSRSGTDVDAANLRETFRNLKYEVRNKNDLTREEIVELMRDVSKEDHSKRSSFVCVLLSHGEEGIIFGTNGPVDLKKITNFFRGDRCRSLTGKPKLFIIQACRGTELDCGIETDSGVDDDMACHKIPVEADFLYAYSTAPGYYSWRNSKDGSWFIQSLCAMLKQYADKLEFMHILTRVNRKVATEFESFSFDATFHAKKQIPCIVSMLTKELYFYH
UniProt P05455, sequence (P05455 whole entry, looked up): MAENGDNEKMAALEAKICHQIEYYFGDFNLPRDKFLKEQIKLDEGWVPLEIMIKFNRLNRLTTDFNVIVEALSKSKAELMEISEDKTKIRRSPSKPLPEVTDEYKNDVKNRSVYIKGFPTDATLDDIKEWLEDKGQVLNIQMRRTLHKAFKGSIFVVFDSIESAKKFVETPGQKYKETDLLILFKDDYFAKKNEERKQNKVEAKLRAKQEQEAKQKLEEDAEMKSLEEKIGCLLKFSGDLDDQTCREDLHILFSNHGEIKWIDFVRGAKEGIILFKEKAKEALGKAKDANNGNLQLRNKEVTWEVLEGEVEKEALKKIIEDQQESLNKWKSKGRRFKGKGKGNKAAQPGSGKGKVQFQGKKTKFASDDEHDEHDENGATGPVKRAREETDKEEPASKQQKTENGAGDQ
UniProt P30566, sequence (P30566 whole entry): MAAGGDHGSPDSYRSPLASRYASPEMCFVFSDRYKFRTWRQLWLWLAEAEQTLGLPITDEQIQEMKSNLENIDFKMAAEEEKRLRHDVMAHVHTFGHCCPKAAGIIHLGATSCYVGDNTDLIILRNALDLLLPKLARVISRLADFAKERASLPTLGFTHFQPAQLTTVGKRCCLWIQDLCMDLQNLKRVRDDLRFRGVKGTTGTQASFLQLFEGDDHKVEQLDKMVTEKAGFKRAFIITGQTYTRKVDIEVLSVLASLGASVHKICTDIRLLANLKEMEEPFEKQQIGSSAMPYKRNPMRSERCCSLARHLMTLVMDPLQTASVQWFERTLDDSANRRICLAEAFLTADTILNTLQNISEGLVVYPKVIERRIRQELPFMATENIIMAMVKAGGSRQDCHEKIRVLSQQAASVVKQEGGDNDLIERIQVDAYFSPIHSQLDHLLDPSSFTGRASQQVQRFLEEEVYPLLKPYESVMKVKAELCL
UniProt P14625, sequence (P14625 whole entry, looked up): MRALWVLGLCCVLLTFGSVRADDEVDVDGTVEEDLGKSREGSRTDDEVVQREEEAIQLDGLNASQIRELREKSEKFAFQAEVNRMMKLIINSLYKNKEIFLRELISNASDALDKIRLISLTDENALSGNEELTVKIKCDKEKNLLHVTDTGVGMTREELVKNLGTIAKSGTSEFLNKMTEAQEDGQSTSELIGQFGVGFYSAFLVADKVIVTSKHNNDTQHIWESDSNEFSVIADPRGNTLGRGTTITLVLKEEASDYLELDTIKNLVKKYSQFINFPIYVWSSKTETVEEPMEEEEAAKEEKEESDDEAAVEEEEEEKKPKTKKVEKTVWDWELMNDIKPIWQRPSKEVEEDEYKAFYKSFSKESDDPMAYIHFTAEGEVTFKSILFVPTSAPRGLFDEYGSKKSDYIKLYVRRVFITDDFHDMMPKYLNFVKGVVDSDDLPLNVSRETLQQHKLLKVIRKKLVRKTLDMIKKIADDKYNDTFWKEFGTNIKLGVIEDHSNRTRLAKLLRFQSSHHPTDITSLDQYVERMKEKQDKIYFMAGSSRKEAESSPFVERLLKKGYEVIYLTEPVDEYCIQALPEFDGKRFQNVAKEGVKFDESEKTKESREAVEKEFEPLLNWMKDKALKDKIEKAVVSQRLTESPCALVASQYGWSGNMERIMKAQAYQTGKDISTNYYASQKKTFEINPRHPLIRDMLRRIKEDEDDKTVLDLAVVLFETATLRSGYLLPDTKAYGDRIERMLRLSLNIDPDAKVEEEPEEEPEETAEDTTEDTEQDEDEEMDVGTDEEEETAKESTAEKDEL
UniProt P46940, sequence (P46940 whole entry, looked up): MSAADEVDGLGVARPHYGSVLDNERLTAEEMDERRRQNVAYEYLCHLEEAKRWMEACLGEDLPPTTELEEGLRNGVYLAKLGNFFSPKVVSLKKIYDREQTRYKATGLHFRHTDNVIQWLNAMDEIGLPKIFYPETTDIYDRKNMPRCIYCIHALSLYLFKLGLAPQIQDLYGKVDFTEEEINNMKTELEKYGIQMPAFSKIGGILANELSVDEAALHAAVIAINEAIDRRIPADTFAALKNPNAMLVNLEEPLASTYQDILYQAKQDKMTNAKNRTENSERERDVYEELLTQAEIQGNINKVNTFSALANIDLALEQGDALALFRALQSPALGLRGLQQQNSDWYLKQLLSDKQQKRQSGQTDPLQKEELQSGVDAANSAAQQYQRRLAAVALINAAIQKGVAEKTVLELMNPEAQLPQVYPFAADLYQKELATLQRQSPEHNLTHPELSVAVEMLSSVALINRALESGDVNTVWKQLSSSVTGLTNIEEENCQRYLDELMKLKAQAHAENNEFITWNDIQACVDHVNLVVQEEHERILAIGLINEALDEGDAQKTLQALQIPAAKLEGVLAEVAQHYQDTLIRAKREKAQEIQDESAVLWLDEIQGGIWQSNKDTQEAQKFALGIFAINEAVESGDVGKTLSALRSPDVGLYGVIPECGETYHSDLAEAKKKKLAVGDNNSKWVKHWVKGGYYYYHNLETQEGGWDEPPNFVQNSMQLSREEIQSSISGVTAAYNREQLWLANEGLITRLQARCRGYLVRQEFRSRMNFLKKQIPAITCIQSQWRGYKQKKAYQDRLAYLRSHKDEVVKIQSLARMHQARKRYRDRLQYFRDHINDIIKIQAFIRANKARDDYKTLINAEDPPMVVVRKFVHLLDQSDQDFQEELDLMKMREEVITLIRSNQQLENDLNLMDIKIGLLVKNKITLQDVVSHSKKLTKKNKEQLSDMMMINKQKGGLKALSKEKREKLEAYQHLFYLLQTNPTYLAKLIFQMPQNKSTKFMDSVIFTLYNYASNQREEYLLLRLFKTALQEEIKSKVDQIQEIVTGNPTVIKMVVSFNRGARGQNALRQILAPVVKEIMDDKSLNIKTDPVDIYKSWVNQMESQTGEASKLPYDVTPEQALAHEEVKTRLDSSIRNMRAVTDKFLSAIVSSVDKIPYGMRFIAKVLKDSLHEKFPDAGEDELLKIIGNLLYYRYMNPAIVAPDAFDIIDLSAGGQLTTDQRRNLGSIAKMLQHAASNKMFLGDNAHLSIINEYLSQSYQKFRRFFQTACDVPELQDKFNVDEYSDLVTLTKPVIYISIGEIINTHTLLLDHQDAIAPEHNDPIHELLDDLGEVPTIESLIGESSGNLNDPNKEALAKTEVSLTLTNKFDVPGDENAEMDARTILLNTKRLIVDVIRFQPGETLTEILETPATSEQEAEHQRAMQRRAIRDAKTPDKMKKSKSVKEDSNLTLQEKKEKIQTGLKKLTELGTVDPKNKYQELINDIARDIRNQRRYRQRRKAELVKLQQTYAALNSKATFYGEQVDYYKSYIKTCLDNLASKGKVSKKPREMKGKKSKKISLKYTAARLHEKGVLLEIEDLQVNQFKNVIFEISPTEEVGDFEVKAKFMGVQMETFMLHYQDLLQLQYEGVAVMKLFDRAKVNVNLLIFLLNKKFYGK
UniProt O95983, sequence (O95983 whole entry, looked up): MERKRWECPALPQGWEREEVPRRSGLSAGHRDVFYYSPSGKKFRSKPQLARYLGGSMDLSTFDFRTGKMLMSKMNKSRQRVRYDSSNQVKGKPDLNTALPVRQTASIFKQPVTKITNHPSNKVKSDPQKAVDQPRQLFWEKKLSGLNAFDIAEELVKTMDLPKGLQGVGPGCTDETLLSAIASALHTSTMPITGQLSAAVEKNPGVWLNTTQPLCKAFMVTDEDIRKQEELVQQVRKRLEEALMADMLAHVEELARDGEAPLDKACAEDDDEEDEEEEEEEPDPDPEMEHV

| Target | log2 ratio of iodoacetamide-alkyne labeling |
| --- | --- |
| CRKL C249 (UniProt P46109) | 1.61 (active) |
| UniProt P14618_C424 | -0.246 |
| UniProt P00519_C1100 | 0.9 |
| UniProt P49459_C88 | 0.243 |
| UniProt P26639_C343 | 0.143 |
| ACAA1 C123 (UniProt P09110) | -0.0075 |
| ANXA7 C285 (UniProt P20073) | 0.0794 |
| CASP3 C184 (UniProt P42574) | 0.259 |
| ETFB C71 (UniProt P38117) | 0.579 |
| MBD3 C266 (UniProt O95983) | 0.0164 |
| FECH C395 (UniProt P22830) | 0.372 |
| SHMT1 C96 (UniProt P34896) | 0.0443 |
| GDI2 C202 (UniProt P50395) | -0.0158 |
| BPNT1 C206 (UniProt O95861) | 0.27 |
| MKI67 C2206 (UniProt P46013) | 0.603 |
| DNAJA1 C149 (UniProt P31689) | 0.14 |
| RANBP2 C1335 (UniProt P49792) | 0.226 |
| FDFT1 C6 (UniProt P37268) | 0.233 |
| EEF2 C369 (UniProt P13639) | 0.24 |
| ADD1 C68 (UniProt P35611) | 0.368 |
| MTHFD1 C691 (UniProt P11586) | 0.242 |
| ANXA7 C363 (UniProt P20073) | 0.0125 |
| EEF2 C812 (UniProt P13639) | 0.148 |
| UniProt P14618_C49 | -0.193 |
| HNRNPA1 C175 (UniProt P09651) | -0.128 |

| Target | log2 ratio of iodoacetamide-alkyne labeling |
| --- | --- |
| IDH3A C359 (UniProt P50213) | 1.05 (active) |
| RCC1 C93 (UniProt P18754) | 0.14 |
| SEPHS1 C31 (UniProt P49903) | 0.175 |
| APC C1387 (UniProt P25054) | 0.256 |
| MCM4 C162 (UniProt P33991) | 0.055 |
| ADSL C27 (UniProt P30566) | 0.0306 |
| RAP1GDS1 C85 (UniProt P52306) | 0.197 |
| AARS C723 (UniProt P49588) | 0.264 |
| MAP1B C73 (UniProt P46821) | 0.173 |
| IDH2 C154 (UniProt P48735) | 0.393 |
| MAT2A C104 (UniProt P31153) | 0.274 |
| PPP2R1A C377 (UniProt P30153) | 0.919 |
| GYS1 C699 (UniProt P13807) | 0.526 |
| TAGLN2 C38 (UniProt P37802) | -0.0194 |
| TMPO C280 (UniProt P42166) | 1.09 (active) |
| IGF2R C2232 (UniProt P11717) | 1.08 (active) |
| PRKCSH C500 (UniProt P14314) | 0.513 |
| FBL C268 (UniProt P22087) | 0.27 |
| CAPN2 C301 (UniProt P17655) | 2.17 (active) |
| RANBP2 C1296 (UniProt P49792) | 0.543 |
| RRM1 C352 (UniProt P23921) | 0.357 |
| UniProt P28482_C254 | -0.0158 |
| CCT6A C282 (UniProt P40227) | 0.13 |
| MYH9 C1379 (UniProt P35579) | 0.164 |
| SSB C18 (UniProt P05455) | -0.139 |

| Target | log2 ratio of iodoacetamide-alkyne labeling |
| --- | --- |
| DSP C3 (UniProt P15924) | 1.14 (active) |
| HSP90B1 C645 (UniProt P14625) | -0.0466 |
| CKB C283 (UniProt P12277) | 0.217 |
| GART C466 (UniProt P22102) | 0.199 |
| PABPC1 C128 (UniProt P11940) | -0.0389 |
| CCT8 C244 (UniProt P50990) | 0.242 |
| RPL4 C96 (UniProt P36578) | 1.24 (active) |
| PPP2R1A C294 (UniProt P30153) | 0.323 |
| LRPPRC C208 (UniProt P42704) | 0.123 |
| PLS3 C33 (UniProt P13797) | 1.04 (active) |
| IQGAP1 C781 (UniProt P46940) | 0.821 |
| ACAA1 C177 (UniProt P09110) | 0.162 |
| CCT4 C337 (UniProt P50991) | 0.0635 |
| POLD1 C837 (UniProt P28340) | 1.16 (active) |
| MAP1B C2088 (UniProt P46821) | 0.329 |
| FLNA C1018 (UniProt P21333) | 0.0782 |
| HSP90AB1 C521 (UniProt P08238) | 0.298 |
| RNH1 C75 (UniProt P13489) | 0.145 |
| RPL10 C195 (UniProt P27635) | 0.694 |
| UniProt P35568_C494 | 0.123 |
| COMT C241 (UniProt P21964) | 0.194 |
| FLNA C2107 (UniProt P21333) | 0.12 |
| LDHB C294 (UniProt P07195) | -0.0731 |
| UniProt P23610_C62 | 0.0767 |
